# Results published in the supplement of paper PMC4466140.
# Key:
# Experiment in all cases: SPOT peptide array binding signal intensity (averaged, normalized) (arbitrary units (background-subtracted, floor 0; scale differs between SH3 domains)); higher = stronger binding of the SH3 domain to the peptide
# AgAbp1 = target: AgAbp1
# Outline: (§1)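 Peptides were synthetic 15-mers on cellulose membranes, with every cysteine replaced by serine. They were incubated overnight at 4°C with GST-SH3 domains from four yeast species at 10 μg/ml in TBS-based blocking buffer. Binding signal, the replicate-averaged normalized and background-subtracted spot intensity, is in arbitrary units that differ between domains.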
# AgBbc1 = target: AgBbc1
# Outline: as §1
# AgBem1-D1 = target: AgBem1-D1
# Outline: as §1
# AgBzz1-D1 = target: AgBzz1-D1
# Outline: as §1
# AgBzz1-D2 = target: AgBzz1-D2
# Outline: as §1
# AgCyk3 = target: AgCyk3
# Outline: as §1
# AgFus1 = target: AgFus1
# Outline: as §1
# AgHof1 = target: AgHof1
# Outline: as §1
# AgHse1 = target: AgHse1
# Outline: as §1
# AgLsb1 = target: AgLsb1
# Outline: as §1
# AgLsb4 = target: AgLsb4
# Outline: as §1
# AgMyo5 = target: AgMyo5
# Outline: as §1
# AgNbp2 = target: AgNbp2
# Outline: as §1
# AgRvs167 = target: AgRvs167
# Outline: as §1
# AgSho1 = target: AgSho1
# Outline: as §1
# AgSla1-D1-D2 = target: AgSla1-D1-D2
# Outline: as §1
# AgSla1-D3 = target: AgSla1-D3
# Outline: as §1
# CaAbp1-D1 = target: CaAbp1-D1
# Outline: as §1
# CaAbp1-D2 = target: CaAbp1-D2
# Outline: as §1
# CaBbc1 = target: CaBbc1
# Outline: as §1
# CaBem1-D1 = target: CaBem1-D1
# Outline: as §1
# CaBzz1-D1 = target: CaBzz1-D1
# Outline: as §1
# CaBzz1-D2 = target: CaBzz1-D2
# Outline: as §1
# CaCyk3 = target: CaCyk3
# Outline: as §1
# CaFus1 = target: CaFus1
# Outline: as §1
# CaHof1 = target: CaHof1
# Outline: as §1
# CaHse1 = target: CaHse1
# Outline: as §1
# CaLsb1 = target: CaLsb1
# Outline: as §1
# CaLsb4 = target: CaLsb4
# Outline: as §1
# CaMyo5 = target: CaMyo5
# Outline: as §1
# CaNbp2 = target: CaNbp2
# Outline: as §1
# CaRvs167 = target: CaRvs167
# Outline: as §1
# CaRvs167-3 = target: CaRvs167-3
# Outline: as §1
# CaSho1 = target: CaSho1
# Outline: as §1
# CaSla1-D1-D2 = target: CaSla1-D1-D2
# Outline: as §1
# CaSla1-D3 = target: CaSla1-D3
# Outline: as §1
# ScAbp1 = target: ScAbp1
# Outline: as §1
# ScBbc1 = target: ScBbc1
# Outline: as §1
# ScBem1-D1 = target: ScBem1-D1
# Outline: as §1
# ScBzz1-D1 = target: ScBzz1-D1
# Outline: as §1
# ScBzz1-D2 = target: ScBzz1-D2
# Outline: as §1
# ScCyk3 = target: ScCyk3
# Outline: as §1
# ScFus1 = target: ScFus1
# Outline: as §1
# ScHof1 = target: ScHof1
# Outline: as §1
# ScHse1 = target: ScHse1
# Outline: as §1
# ScLsb1 = target: ScLsb1
# Outline: as §1
# ScLsb2 = target: ScLsb2
# Outline: as §1
# ScLsb3 = target: ScLsb3
# Outline: as §1
# ScLsb4 = target: ScLsb4
# Outline: as §1
# ScMyo3 = target: ScMyo3
# Outline: as §1
# ScMyo5 = target: ScMyo5
# Outline: as §1
# ScNbp2 = target: ScNbp2
# Outline: as §1
# ScPex13 = target: ScPex13
# Outline: as §1
# ScRvs167 = target: ScRvs167
# Outline: as §1
# ScSho1 = target: ScSho1
# Outline: as §1
# ScSla1-D1-D2 = target: ScSla1-D1-D2
# Outline: as §1
# ScSla1-D3 = target: ScSla1-D3
# Outline: as §1
# SpAbp1-D1 = target: SpAbp1-D1
# Outline: as §1
# SpBbc1 = target: SpBbc1
# Outline: as §1
# SpBzz1-D1 = target: SpBzz1-D1
# Outline: as §1
# SpBzz1-D2 = target: SpBzz1-D2
# Outline: as §1
# SpCyk3 = target: SpCyk3
# Outline: as §1
# SpHof1 = target: SpHof1
# Outline: as §1
# SpHof1-2 = target: SpHof1-2
# Outline: as §1
# SpHof1-3 = target: SpHof1-3
# Outline: as §1
# SpHse1 = target: SpHse1
# Outline: as §1
# SpLsb1 = target: SpLsb1
# Outline: as §1
# SpLsb4 = target: SpLsb4
# Outline: as §1
# SpMyo1 = target: SpMyo1
# Outline: as §1
# SpNbp2 = target: SpNbp2
# Outline: as §1
# SpPex13 = target: SpPex13
# Outline: as §1
# SpRvs167 = target: SpRvs167
# Outline: as §1
# SpSla1-D1-D2 = target: SpSla1-D1-D2
# Outline: as §1
# SpSla1-D3 = target: SpSla1-D3
# Outline: as §1
binder,measurement,setting,value
KTRLRPAFIQQLWSS,SPOT peptide array binding signal intensity,AgAbp1,12
same,SPOT peptide array binding signal intensity,AgBbc1,18.8
same,SPOT peptide array binding signal intensity,AgBem1-D1,181
same,SPOT peptide array binding signal intensity,AgBzz1-D1,82.5
same,SPOT peptide array binding signal intensity,AgBzz1-D2,32.5
same,SPOT peptide array binding signal intensity,AgCyk3,1
same,SPOT peptide array binding signal intensity,AgFus1,286
same,SPOT peptide array binding signal intensity,AgHof1,45.5
same,SPOT peptide array binding signal intensity,AgHse1,630
same,SPOT peptide array binding signal intensity,AgLsb1,1
same,SPOT peptide array binding signal intensity,AgLsb4,29.5
same,SPOT peptide array binding signal intensity,AgMyo5,3
same,SPOT peptide array binding signal intensity,AgNbp2,94.5
same,SPOT peptide array binding signal intensity,AgRvs167,2.83
same,SPOT peptide array binding signal intensity,AgSho1,12
same,SPOT peptide array binding signal intensity,AgSla1-D1-D2,18
same,SPOT peptide array binding signal intensity,AgSla1-D3,19.8
same,SPOT peptide array binding signal intensity,CaAbp1-D1,130
same,SPOT peptide array binding signal intensity,CaAbp1-D2,38.5
same,SPOT peptide array binding signal intensity,CaBbc1,82.5
same,SPOT peptide array binding signal intensity,CaBem1-D1,46
same,SPOT peptide array binding signal intensity,CaBzz1-D1,58.5
same,SPOT peptide array binding signal intensity,CaBzz1-D2,59
same,SPOT peptide array binding signal intensity,CaCyk3,6
same,SPOT peptide array binding signal intensity,CaFus1,912
same,SPOT peptide array binding signal intensity,CaHof1,2
same,SPOT peptide array binding signal intensity,CaHse1,10.8
same,SPOT peptide array binding signal intensity,CaLsb1,0.5
same,SPOT peptide array binding signal intensity,CaLsb4,14
same,SPOT peptide array binding signal intensity,CaMyo5,4
same,SPOT peptide array binding signal intensity,CaNbp2,338
same,SPOT peptide array binding signal intensity,CaRvs167,17.3
same,SPOT peptide array binding signal intensity,CaRvs167-3,2
same,SPOT peptide array binding signal intensity,CaSho1,338
same,SPOT peptide array binding signal intensity,CaSla1-D1-D2,≤ 0
same,SPOT peptide array binding signal intensity,CaSla1-D3,9.5
same,SPOT peptide array binding signal intensity,ScAbp1,17
same,SPOT peptide array binding signal intensity,ScBbc1,6.25
same,SPOT peptide array binding signal intensity,ScBem1-D1,60
same,SPOT peptide array binding signal intensity,ScBzz1-D1,29.5
same,SPOT peptide array binding signal intensity,ScBzz1-D2,82.5
same,SPOT peptide array binding signal intensity,ScCyk3,47
same,SPOT peptide array binding signal intensity,ScFus1,170
same,SPOT peptide array binding signal intensity,ScHof1,5.75
same,SPOT peptide array binding signal intensity,ScHse1,1510
same,SPOT peptide array binding signal intensity,ScLsb1,≤ 0
same,SPOT peptide array binding signal intensity,ScLsb2,≤ 0
same,SPOT peptide array binding signal intensity,ScLsb3,74.5
same,SPOT peptide array binding signal intensity,ScLsb4,1.5
same,SPOT peptide array binding signal intensity,ScMyo3,10
same,SPOT peptide array binding signal intensity,ScMyo5,3.5
same,SPOT peptide array binding signal intensity,ScNbp2,121
same,SPOT peptide array binding signal intensity,ScPex13,6.25
same,SPOT peptide array binding signal intensity,ScRvs167,13
same,SPOT peptide array binding signal intensity,ScSho1,431
same,SPOT peptide array binding signal intensity,ScSla1-D1-D2,36
same,SPOT peptide array binding signal intensity,ScSla1-D3,27.5
same,SPOT peptide array binding signal intensity,SpAbp1-D1,54.5
same,SPOT peptide array binding signal intensity,SpBbc1,4
same,SPOT peptide array binding signal intensity,SpBzz1-D1,170
same,SPOT peptide array binding signal intensity,SpBzz1-D2,1
same,SPOT peptide array binding signal intensity,SpCyk3,5
same,SPOT peptide array binding signal intensity,SpHof1,117
same,SPOT peptide array binding signal intensity,SpHof1-2,13.2
same,SPOT peptide array binding signal intensity,SpHof1-3,571
same,SPOT peptide array binding signal intensity,SpHse1,696
same,SPOT peptide array binding signal intensity,SpLsb1,≤ 0
same,SPOT peptide array binding signal intensity,SpLsb4,7
same,SPOT peptide array binding signal intensity,SpMyo1,3
same,SPOT peptide array binding signal intensity,SpNbp2,58.5
same,SPOT peptide array binding signal intensity,SpPex13,17
same,SPOT peptide array binding signal intensity,SpRvs167,6.67
same,SPOT peptide array binding signal intensity,SpSla1-D1-D2,≤ 0
same,SPOT peptide array binding signal intensity,SpSla1-D3,8
